This passage reports INHIBITION results from ChEMBL document CHEMBL4513216, “Probing the Open Global Health Chemical Diversity Library for Multistage-Active Starting Points for Next-Generation Antimalarials” (ACS Infect Dis, 2020).

In all, about 69,000 compounds went through this assay and about 8,600 (12%) showed an effect of 50% or more. What follows is part of a selection rich in strong results, with near analogues and random picks from the rest.

For the test, the system named is Plasmodium berghei. Nature of the test: Screen against P. berghei liver stage (PbLuc), transformed with Luciferase, at 10uM. The format is functional, HepG2. Conditions: tested at 10 uM.
With `CCOc1cccc(C(=O)N2CCC(c3n[nH]c(C4CC4)n3)CC2)c1`, the INHIBITION came to 11.2%. Under `CNc1nc(CNC(=O)Nc2ccccc2OC(C)C)cs1` stands 32.3%. `CC(=O)N1CCCC1c1nnn2cc(NCc3cccnc3)ccc12` (configuration not stated): the INHIBITION is on record as -15.3%.

As to `CCNC(=O)COc1ccc(C(=O)NC(C)CCc2ccco2)cc1` (configuration not stated), the INHIBITION is on record as 20.6%.

Regarding `O=C(NCCCNc1ccc(C(F)(F)F)cn1)c1ccc2c(c1)OCO2`, the INHIBITION is 60.5%. For the compound `COC(=O)NCCCn1ccnc1-c1ccccc1`, the INHIBITION was -17.4%. As to `Cc1nc(CN(C)C(=O)c2cccc(CC3CCNCC3)c2)no1`, the INHIBITION was determined as 34%. Turning to `c1cncc(-c2noc(CN3CCCC(Cn4cncn4)C3)n2)c1` (configuration not stated), the INHIBITION came to -52.5%.

With `CC(=O)NCCNC(=O)NCC1Cc2ccccc2O1` (configuration not stated), the INHIBITION turned out to be 1.56%. In the case of `CS(=O)(=O)N1CCCC(Cc2ccnc3ccncc23)CC1` (configuration not stated), the INHIBITION was 19.6%. Under `O=C1COC2(CCN(S(=O)(=O)C3CC3)CC2)CN1c1ccsc1` stands 3.25%. Take `Cc1nc(-c2ccc(F)cc2)cc(C2CCNCC2)n1`: the INHIBITION is given as 54.5%.

Regarding `NC(=O)c1cccc2nc([C@H]3CCN(Cc4ccccn4)C3)[nH]c12`, the INHIBITION is 66.6%.

With `CCN1CCC(NC(=O)CN2CCCC2Cn2cc(C)cn2)CC1` (configuration not stated), the INHIBITION is 11.2%. For `COCC1CN(S(=O)(=O)C2CC2)Cc2ncn(CC3CC3)c21` (configuration not stated), the INHIBITION turned out to be 51%. For `CCc1ccc(CN(C)C(=O)C2CC(=O)N(c3cccc(O)c3)C2)nc1` (configuration not stated), the INHIBITION was found to be 32.1%. Turning to `Cn1c(CN2CCOCC2)cc(=O)c(O)c1CN1CCCC1`, the INHIBITION amounted to 6.12%. Regarding `N#Cc1ccc(NC2CCN(c3ncccn3)CC2)cc1C(F)(F)F`, the INHIBITION is given as 68.2%. Under `Cc1nccc(NCc2cncc3c2CCN(CCN(C)C)C3)n1` stands 29.4%.

Consider `O=C(NCc1ccc2c(c1)CCCO2)c1ccccc1C1CCNC1` (configuration not stated), for which the INHIBITION is on record as -26.1%. Under `COc1ccc(C(C)Nc2nc3c(C)nn(C)c3c(=O)n2C)cc1` (configuration not stated) stands -45.2%. For the compound `O=C(c1cc2cc(I)ccc2[nH]1)N1CCC(Nc2cccnn2)CC1`, the INHIBITION is reported as 9.54%.

With `Cc1cnn(CC2CN(Cc3ccc(-n4cccn4)cc3)CCO2)c1` (configuration not stated), the INHIBITION is recorded as 40%.

`O=C(C1CCCO1)N1CCC2(CC1)COCCN(Cc1ccncc1)C2` (configuration not stated): the INHIBITION was found to be 5.44%. Turning to `Cc1cc(C)nc(N2C[C@H]3OC(=O)N(CCc4cccc(Cl)c4)[C@H]3C2)n1`, the INHIBITION worked out at -17.8%.

For the compound `COc1cc(CNC(=O)Nc2nnc(C(C)C)s2)ccn1`, the INHIBITION was -69.3%. Under `COCCN1CCC(CNC(=O)Nc2ccc(-c3ccccc3)cc2)C1` (configuration not stated) stands 42.5%; under `COCC1CN(Cc2ccc3c(c2)OCO3)Cc2ncn(C)c21` (configuration not stated), 38.2%. With `OC(COCc1cccs1)CN1CCc2c(ncn2C2CC2)C1` (configuration not stated), the INHIBITION is listed as 2.97%. Under `CCC(CC)N1CCC(c2[nH]ncc2S(C)(=O)=O)C1` (configuration not stated) stands -3.94%; under `Cc1cccn2c(=O)cc(OC(=O)c3ccccc3Cl)nc12`, 26.7%. With `Cc1c(C(=O)NC2CCCOC2)nnn1-c1ccccc1` (configuration not stated), the INHIBITION was 17.1%. Under `CN(C)CCN(Cc1ccsc1)C(=O)C1=NNC(=O)CC1` stands 49%. Consider `Cc1ccc(S(=O)(=O)NC(C)(C)CN)c(F)c1`, for which the INHIBITION is given as -21.8%. In the case of `Cc1ccc(CNC(=O)NC(C)CCS(C)(=O)=O)cc1F` (configuration not stated), the INHIBITION is given as -1.15%.

Regarding `CCC=C(C)C(=O)NCc1ccnc(OC2CCOCC2)c1`, the INHIBITION was 56%.

As to `CCc1ncc(-c2nccn2-c2cccc(CC(=O)O)c2)cn1`, the INHIBITION is listed as 16.3%. Regarding `CC(=O)N1C[C@@H](c2ccsc2)[C@@H]2CN(CC3CCCCC3)CC[C@@H]21`, the INHIBITION is reported as 30.8%. Regarding `CCOCC1CN(C(=O)Cc2ccccn2)Cc2cn(CC)nc21` (configuration not stated), the INHIBITION was found to be 31.4%. As for `c1cncc(C(Cn2cnnc2)N2CCOCC2)c1` (configuration not stated), the INHIBITION was 7.31%. For `CCO[C@H]1CO[C@@]2(CCCN(Cc3nc(C)cs3)C2)C1`, the INHIBITION is 11.8%.

Turning to `Cc1noc(C)c1C(=O)N1CCCC(c2c(C)c(=O)nc3n2CCC3)C1` (configuration not stated), the INHIBITION came to 55.6%. For `c1ccc2c(Cc3nnc([C@H]4CCN(CC5CC5)C4)o3)c[nH]c2c1`, the INHIBITION came to 5.96%. Under `Cc1nn(C)c(C)c1NC(=O)Nc1cccnc1N1CCCC1` stands 54.3%; under `CC(NC(=O)NCCN1CCCC1)c1nncn1C` (configuration not stated), 56.4%.

Turning to `COc1ccc(C(=O)N(Cc2cnn(C)c2)C(C)C)cc1OC(F)F`, the INHIBITION came to 33.3%. For the compound `O=C(CCn1cc(Cl)cn1)N1C[C@H]2CC[C@@H](C1)N(Cc1ccccn1)C2`, the INHIBITION is given as -29.1%. `O=C(O)c1cnc2c(Br)cccc2c1O`: the INHIBITION is given as 27.5%. Under `O=C(O)c1ccccc1C1CCN(Cc2ccc(-c3cc[nH]n3)o2)C1` (configuration not stated) stands 9.16%. Regarding `CCc1noc(C2CCCCN2C(=O)c2nnc3ccccc3n2)n1` (configuration not stated), the INHIBITION was determined as 62.4%. `Cc1cc(CN2CCCC2)cc(Oc2nc(C)cnc2C)c1`: the INHIBITION is recorded as 89.4%.

For `CCOCC(O)CN1CCN(C(=O)Cc2ccc3c(c2)CCO3)CC1` (configuration not stated), the INHIBITION is 9.25%. Turning to `O=C(C1CCCO1)N1CCC(Cn2cc(C3CCCC3)nn2)CC1` (configuration not stated), the INHIBITION is given as 34.2%.

`CC(=O)N(Cc1ncc(C)o1)C1CCN(Cc2ccccc2F)C1` (configuration not stated): the INHIBITION was -19.9%. With `Cc1nn(C)c2ncc(NC(=O)N3CCNC(=O)C3)cc12`, the INHIBITION turned out to be -38%. For the compound `Cc1ccc(CN2CCn3c(CNS(C)(=O)=O)nnc3C2)s1`, the INHIBITION is reported as 50.9%. `COc1ccc(CNc2ncc(-c3cc(C)no3)c(C(C)C)n2)cc1`: the INHIBITION turned out to be -5.71%.

As to `CC(NC(=O)NCc1ccccc1F)(C(=O)O)c1ccco1` (configuration not stated), the INHIBITION is 25.1%. Under `Cc1cn2c(=O)c(-c3ccnc(N[C@@H](C)CO)n3)cnc2s1` stands 27.8%.

As to `Cc1nc(C)n(CC2CCCN(CCc3ccccc3)C2)n1` (configuration not stated), the INHIBITION amounted to 38.8%. As for `CC1CN(C(=O)c2ccc(=O)n(C)c2)c2ccccc2NC1=O` (configuration not stated), the INHIBITION was -12.2%. Under `Cc1csc(C2(NCC(O)COC(C)C)CCCC2)n1` (configuration not stated) stands 9.41%; under `Cc1ccoc1C(=O)NCCS(=O)(=O)N1CCSCC1`, 4.52%; under `O=C(C1CCOCC1)N1CCc2ncc(CN3CCCC3)n2CC1`, 29.9%. `CS(=O)(=O)N1CC[C@H]2O[C@H](C(=O)NCCc3ccccn3)CC[C@H]21`: the INHIBITION was found to be 54.7%.

For `COc1cccc(C=CCCN2CCC(C(=O)N3CCCC3)CC2)c1`, the INHIBITION came to -16.1%. For the compound `Cn1nc(C2CCN(CC(=O)NC3CC3)CC2)n(-c2ccccc2)c1=O`, the INHIBITION is -21.3%.

On to `O=C(c1cccnc1)N1CCN2C[C@H](Oc3cncnc3)C[C@H]2C1`, for which the INHIBITION turned out to be 55.5%. Regarding `CCS(=O)(=O)c1ccc(N2CCC(NC(=O)C3CCCCC3)CC2)cc1`, the INHIBITION was 37.7%. In the case of `Cc1ccccc1C1(CNC(=O)NC(C)c2nncn2C)CC1` (configuration not stated), the INHIBITION amounted to 40.2%.

For the compound `CC(C)C[C@H](Nc1nc(C2CCCC2)nc2c1cnn2C)C(N)=O`, the INHIBITION came to 61%. For `CCOCCCNC(=O)c1nn(CC)cc1Br`, the INHIBITION is 1.86%.
